From PubChem BioAssay (EPA / NIEHS)
The source made the active and inactive calls. How the source made its calls: active means hit-call score of the fitted dose curve at least 0.9, where 1 is the maximum; inactive means score below 0.9.

Assay: ATG_M_32_CIS: Attagene CIS-FACTORIAL HepG2 Assay for M32 Transcription Factor (Internal Marker) (AID 2282949);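 further: background control marker of the multiplexed CIS panel rather than a real target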
Details: HepG2 Attagene cis-factorial M32 reporter, mRNA; actives raise or lower the signal
Method in brief: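 Using DMSO as baseline, bidirectional curve fits were applied to reporter mRNA signals. These came from transiently transfected HepG2 cells exposed for 24 h, with RNA analysed by RT-PCR, FAM primer extension, HpaI digestion and CE.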

Row | Structure (SMILES) | outcome
1 | O=C1C(Cl)=C(Cl)C(=O)C(Cl)=C1Cl | inactive
2 | N#CCCCCC#N | inactive
3 | CC1CCC(=O)O1 (stereo not given) | inactive
4 | COc1cc(OC)c(OC)cc1C=O | inactive
5 | CC(C)c1ccc(O)cc1 | inactive
6 | C[N+](C)(C)CC(=O)[O-] | inactive
7 | CC(C)(c1cc(Cl)c(O)c(Cl)c1)c1cc(Cl)c(O)c(Cl)c1 | inactive
8 | O=C(NCNC(=O)NC1C(=O)NC(=O)N1CO)NC1C(=O)NC(=O)N1CO (stereo not given) | inactive
9 | [N-]=[N+]=CC(=O)OC[C@H](N)C(=O)O | inactive
10 | COCC(=O)N(c1c(C)cccc1C)N1CCOC1=O | inactive
11 | CC(C)CCCCCCCOP(=O)(Oc1ccccc1)Oc1ccccc1 | inactive
12 | CCC1CCC(=O)O1 (stereo not given) | inactive
13 | C=COCCCl | inactive
14 | C=CCN(CC=C)C(=O)C(Cl)Cl | inactive
15 | CC[N+](=O)[O-] | inactive
16 | CC(Cc1ccc(C(C)(C)C)cc1)CN1C[C@@H](C)O[C@@H](C)C1 (stereo not given in full) | inactive
17 | [Cl-].[Cl-].[Cl-].[Yb+3] | inactive
18 | CCOC(=O)N(C)N=O | inactive
19 | O=CNC(N1CCN(C(NC=O)C(Cl)(Cl)Cl)CC1)C(Cl)(Cl)Cl (stereo not given) | inactive
20 | CCC[N+](=O)[O-] | inactive

Row | Structure (SMILES) | outcome
21 | CC(C)(O)C#N | inactive
22 | CC(C)C#N | inactive
23 | S=c1[nH]c2ccccc2[nH]1 | inactive
24 | CCCCCc1cc(O)cc(O)c1 | inactive
25 | c1ccc(Nc2ccc3ccccc3c2)cc1 | inactive
26 | CSc1nc(N=[N+]=[N-])nc(NC(C)C)n1 | inactive
27 | CC=Cc1ccc2c(c1)OCO2 | inactive
28 | Cc1ccc(OP(=O)(Oc2ccc(C)cc2)Oc2ccc(C)cc2)cc1 (tested in a mixture with another compound) | inactive
29 | ClC1=C(Cl)[C@]2(Cl)[C@@H]3[C@@H](Cl)[C@H](Cl)C[C@@H]3[C@@]1(Cl)C2(Cl)Cl | inactive
30 | O=S(=O)(c1ccccc1)c1ccccc1 | inactive
31 | CCC(C)c1cc(C(C)(C)C)cc(-n2nc3ccccc3n2)c1O (stereo not given) | inactive
32 | CC1(C)C(=O)NC(=O)NC1=O | inactive
33 | CC(=O)/C=C/c1ccccc1 | inactive
34 | c1ccc(P(c2ccccc2)c2ccccc2)cc1 | inactive
35 | CCOC(=O)COc1ccc(Cl)cc1Cl | inactive
36 | CCN(CC)C(=S)S | inactive
37 | N#Cc1cccc(C#N)c1 | inactive
38 | O=C1Nc2ccc(Cl)cc2C(c2ccccc2)=NC1O (stereo not given) | inactive
39 | N#CC(c1ccccc1)c1ccccc1 | inactive
40 | C[N+](C)=CCl | inactive
